The structures appear in SMILES notation. Inconclusive results are not listed. Where a call stands in place of a potency, no number is given. Active and inactive are the calls of the source. Calls come from the whole dose curve.
Potency is the fitted concentration of half-maximal effect.

This assay can be described thus: p53 small molecule agonists, cell-based qHTS assay with rat liver microsomes: qHTS cell viability counter screen (AID 1963580). Note: nearly all actives have a fitted effect of over 45% in size. As to conditions: p53RE-bla HCT-116 + rat microsomes, ATP viability, 16 h; series mostly up to 66 µM. The method in brief: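 Viability is assessed in parallel with the p53 reporter read: HCT-116 p53RE-bla cells receive compounds plus rat microsomes and NADPH (0.5 mg/mL final apiece), incubate 16 h at 37 C, and then CellTiter-Glo luminescence is recorded.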
Regarding `O=C=NCC1CCCC(CN=C=O)C1` (stereo not given), the Potency result was “inactive”.

`CC(CCO)CCCC(C)(C)O` (stereo not given): the Potency entry is “inactive”.

On to `Cc1ccc2ccc3cccc4ccc1c2c34`, for which the Potency entry is “inactive”.

As for `CCOc1ccc(NS(=O)(=O)c2ccc(N)cc2)nn1`, the Potency result was “inactive”.

Consider `COC(=O)c1cc(Cl)cc(Cl)c1`, for which the Potency entry was “inactive”.

As for `Oc1cc2ccccc2c2ccccc12`, the Potency was 6.46 µM (active).

Take `Cc1ccc(-c2ncc(Cl)cc2-c2ccc(S(C)(=O)=O)cc2)cn1`: the Potency result was “inactive”.

For `Cc1[nH]c(C)c(Cl)c(=O)c1Cl`, the activity change, negative = cytotoxicity was 4.54% [at 13.5 µM] (inactive).

Take `CCCNCCC`: the Potency result is “inactive”.

With `COc1cc(N)ccc1C`, the Potency entry was “inactive”.

`Cc1ccc2c(c1)CCCN2`: the Potency entry is “inactive”.

`NCCCCCCNCCCCCCN`: the Potency result was “inactive”.

With `CC(C)(C)C1CCCCC1=O` (stereo not given), the Potency entry was “inactive”.

In the case of `CN(C)CCOCCO`, the Potency entry is “inactive”.

`CC1(C)CC(O)CC(C)(C)N1[O]`: the Potency entry was “inactive”.

For `C=CCCCCCCCCCCCCCC`, the activity change, negative = cytotoxicity is -3.36% [at 13.5 µM] (inactive).

Take `CCN1C=CN(C)C1C` (stereo not given): the Potency entry is “inactive”.

As for `CC[N+](C)(CC)CCOC(=O)C1c2ccccc2Oc2ccccc21`, the Potency result was “inactive”.

For the molecule `NCCCN(CCO)CCO`, the Potency result was “inactive”.

With `O=Cc1cc(O)ccc1Br`, the Potency result was “inactive”.

`O=CN(CCO)CCO`: the Potency entry is “inactive”.

As to `CCN(C(=O)N(CC)c1ccccc1)c1ccccc1`, the Potency result is “inactive”.

For `CCC(CC)CO`, the Potency entry was “inactive”.

Turning to `CC/C=C\CC/C=C/CO`, the Potency result was “inactive”.

In the case of `CC(CSC(=O)c1ccccc1)C(=O)N1C[C@@H](Sc2ccccc2)C[C@H]1C(=O)O` (stereo not given in full), the activity change, negative = cytotoxicity was -5.44% [at 13.5 µM] (inactive).

As for `Cc1ccccc1N=C(N)Nc1ccccc1C`, the Potency result is “inactive”.

Regarding `C1C2OC2C2C1C1CC2C2OC12` (stereo not given), the Potency entry is “inactive”.

On to `CC[N+](CC)(CC)CCOC(=O)C(C1CCCC1)C1CCCC1`, for which the Potency entry is “inactive”.

For the molecule `O=C1CCCCCCCCCCCC(=O)OCCO1`, the Potency entry is “inactive”.

With `CCCCOC(=O)CCCCC(=O)OCCCC`, the Potency entry is “inactive”.

`c1cc[c]([Bi]([c]2ccccc2)[c]2ccccc2)cc1`: the Potency entry was “inactive”.

With `C=C[Si](OC)(OC)OC`, the Potency result is “inactive”.

`CC(CC=O)CCCC(C)(C)O` (stereo not given): the Potency entry is “inactive”.

For `CCOC(=O)C1=NN(c2ccccc2)C(=O)C1`, the Potency entry is “inactive”.

Take `Cc1c(Cl)cccc1Cl`: the Potency entry was “inactive”.

With `O=C1c2cccc3c2[C@H](CCC3)CN1[C@@H]1CN2CCC1CC2`, the Potency result was “inactive”.

Turning to `CCCCC(CC)COC(=O)c1ccccc1` (stereo not given), the Potency entry was “inactive”.

With `CN(C)CCOC(=O)C(c1ccccc1)C1(O)CCCC1` (stereo not given), the Potency result is “inactive”.

With `CCN1CCC[C@H]1CNC(=O)c1c(OC)ccc(Br)c1OC`, the Potency result is “inactive”.

Regarding `CCCCCCCCCCCCCCCC(=O)OCC`, the Potency entry was “inactive”.

The record behind these values is PubChem BioAssay (Tox21).
